Laboratory results: PubChem BioAssay

System: not listed separately
Assay: mitochondrial membrane potential change in A549 cells, profiling panel, cell-based, JC-1 fluorescence, basal, 24 h, 100 nL (AID 1138);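 further: A549 lung adenocarcinoma cells under basal conditions with no added stimulus; test concentration not given here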
Details: higher = more signal
`CO[C@@H]1C=CCC(=O)N[C@@H](C)C(=O)OC[C@@H](NS(=O)(=O)c2ccc(C)cc2)[C@H](C)C=CCC(=O)OC[C@H]1C` showed a z-score of -0.198.
In the case of `C[C@@H]1CC[C@@H](C(=O)O)N[C@H]1c1cccc(N2CCOCC2)c1`, the z-score is reported as 2.11.
In the case of `CO[C@@H]1COC(=O)[C@@H]2CCCN2C(=O)[C@@H](C)COC(=O)CCC[C@H]1C`, the z-score is reported as -0.601.
With `O=C1[C@H]2[C@H]3[C@H](O)[C@H](O)CC(=NOC[C@@H](O)COCc4ccco4)[C@@H]3CC[C@H]2C(=O)N1C1CCCCC1` the z-score was -0.144.
Work on `CC(CCC(=O)OC[C@H]1O[C@H](C#Cc2ccccc2)C=C[C@@H]1Oc1ccc(C)cc1)=NO[C@H](C)c1cn([C@@H]2COC[C@H]2O)nn1` yielded a z-score of -0.262.
For `C[C@H]1CC[C@H]2C(=O)N[C@H](Cc3ccccc3)C(=O)N2[C@@H]1c1ccccc1`, the z-score was 0.514.
In the case of `CC(=O)OC[C@H]1O[C@H](CC=NO[C@H](C)c2cn([C@@H]3COC[C@H]3O)nn2)C=C[C@@H]1OC(C)=O`, the z-score is reported as -0.17.
In the case of `O=C1CCCC=C1C(O)COCc1ccccc1` (configuration not stated), the z-score is reported as -0.68.
In the case of `COc1ccc(COC(=O)NN=C2C[C@@H](O)[C@@H](O)[C@@H]3[C@@H]4C(=O)N(C5CCCCC5)C(=O)[C@@H]4CC[C@@H]23)cc1`, the z-score is reported as 0.847.
`COC(=O)CC=C[C@@H](C)[C@@H](C=NOC[C@@H](O)COCc1ccco1)OC` gave a z-score of 0.662.
Work on `O=C1[C@H]2[C@H]3[C@H](O)[C@H](O)CC(=NO[C@@H]4O[C@H](CO)[C@@H](O)[C@H](O)[C@H]4O)[C@@H]3CC[C@H]2C(=O)N1C[C@@H]1CCCO1` yielded a z-score of -1.08.
For `O=C1[C@H]2[C@H]3[C@H](O)[C@H](O)CC(=NOC[C@@H](O)COCc4ccco4)[C@@H]3CC[C@H]2C(=O)N1Cc1ccccc1`, the z-score was 0.0705.
Compound `CCOC(=O)[C@H](Cc1ccccc1)NC(=O)CCC1CC(OC(=O)NCCc2ccc(F)cc2)CC2(CCCC(COC(=O)NCc3cccc(C(F)(F)F)c3)O2)O1` (some centres not stated) has a z-score of 0.578.
In the case of `O=C1C=C[C@@H](O)[C@@H]2[C@@H]3C(=O)N(C4CCCCC4)C(=O)[C@@H]3CC[C@@H]12`, the z-score is reported as 1.09.
`CCN1C(=O)[C@H]2[C@@H]3C(=CC[C@H]2C1=O)C(=O)[C@H]1O[C@H]1[C@H]3O` showed a z-score of -0.923.
For `CCOC(=O)[C@H](Cc1ccccc1)NC(=O)CCC1CC(OC(=O)NCc2ccc3c(c2)OCO3)CC2(CCCC(COC(=O)NCCOc3ccccc3)O2)O1` (some centres not stated), the z-score was 1.37.
`CCN1C(=O)[C@H]2[C@H]3[C@H](O)[C@H](O)CC(=NO[C@H](C)c4cn([C@H](CO)Cc5ccccc5)nn4)[C@@H]3CC[C@H]2C1=O` gave a z-score of -0.00321.
Work on `COC(OC)[C@@H](C)[C@H](OC)[C@@H](C)[C@H](OC)c1ccccc1` yielded a z-score of 2.15.
In the case of `CO[C@@H]1COC(=O)[C@H](CCSC)NC(=O)CC=C[C@@H](C)COC(=O)[C@@H]2CCCN2C(=O)CC=C[C@H]1C`, the z-score is reported as 0.215.
Work on `CC(C)=NO[C@H](C)c1cn([C@@H]2COC[C@H]2O)nn1` yielded a z-score of 0.027.
With `CC(C)=NOC(C)CN1CCCc2nc(C)c(C)cc21` (configuration not stated) the z-score was 0.354.
With `CC#CCOCCC=C1c2ccccc2[C@@H](OC)[C@@H]1C` the z-score was -0.198.
Work on `O=C1[C@H]2[C@H]3[C@H](O)[C@H](O)CC(=NO[C@@H]4O[C@H](CO)[C@@H](O)[C@H](O)[C@H]4O)[C@H]3CC[C@H]2C(=O)N1C[C@@H]1CCCO1` yielded a z-score of -0.222.
Compound `O=C1C[C@H](c2ccccc2)[C@H](c2ccc(Br)cc2)O1` has a z-score of -0.421.
`CO[C@H]1COC(=O)CC=C[C@@H](C)COC(=O)[C@H]2CCCN2C(=O)CC=C[C@H]1C` showed a z-score of 1.06.
In the case of `O=C(NN=C1C[C@@H](O)[C@@H](O)[C@@H]2[C@@H]3C(=O)N(Cc4ccccc4)C(=O)[C@@H]3CC[C@H]12)OCc1ccccc1`, the z-score is reported as 0.101.

System: Lefty1
Assay: Lefty1 binders on small-molecule microarrays, primary screen, biochemical, small-molecule microarray, 635/667 nm fluorescence (AID 1139)
Details: small-molecule microarray binding, fluorescence 635/667; higher = more signal
Compound `CON=C(C)CCN1CCCCc2nc(C)c(C)cc21` has a composite z-score of 1.05.
`CCOC(=O)[C@H](Cc1ccccc1)NC(=O)CCC1CC(OC(=O)NCc2cccc3ccccc23)CC2(CCCC(COC(=O)NCC3CCCCC3)O2)O1` (some centres not stated) showed a composite z-score of 0.826.
For `CO[C@H]1COC(=O)CCC[C@H](C)[C@@H](OC)COC(=O)CC=C[C@@H]1C`, the composite z-score was 0.562.
`C[C@H]1C=CCC(=O)OC[C@H](C)C(=O)N2CCC[C@H]2C(=O)OC1` gave a composite z-score of 1.61.
With `CC(=O)OC[C@H]1O[C@H](CCON=C(C)C)C=C[C@@H]1OC(C)=O` the composite z-score was 0.377.
In the case of `CC(C)[C@@H](OCc1ccccc1)[C@H](C)C=NO[C@@H](C)c1cn([C@H](CO)Cc2ccccc2)nn1`, the composite z-score is reported as 0.249.
Compound `O=C1C2=CC[C@H]3C(=O)N(C4CCCCC4)C(=O)[C@H]3[C@H]2[C@H](O)[C@@H]2O[C@H]12` has a composite z-score of -0.455.
In the case of `CC(C)(C)N1C(=O)[C@H]2[C@H]3[C@H](O)[C@H](O)CC(=NNC(=O)OCc4ccccc4)[C@H]3CC[C@H]2C1=O`, the composite z-score is reported as 1.43.
With `CC(C)(C)N1C(=O)[C@H]2[C@H]3[C@H](O)[C@H](O)CC(=NNC(=O)OCc4ccccc4)[C@@H]3CC[C@H]2C1=O` the composite z-score was 0.34.
`O=C1C2=CC[C@H]3C(=O)N(C[C@@H]4CCCO4)C(=O)[C@H]3[C@H]2[C@H](O)[C@@H]2O[C@H]12` showed a composite z-score of 0.233.
For `CO[C@@H]1C=CCC(=O)N[C@@H](C)C(=O)OC[C@@H](NS(=O)(=O)c2ccc(C)cc2)[C@H](C)C=CCC(=O)OC[C@H]1C`, the composite z-score was 0.841.
`C[C@@H]1CC[C@@H](C(=O)O)N[C@H]1c1cccc(N2CCOCC2)c1` showed a composite z-score of 0.554.
Work on `CO[C@@H]1COC(=O)[C@@H]2CCCN2C(=O)[C@@H](C)COC(=O)CCC[C@H]1C` yielded a composite z-score of 0.486.
Work on `O=C1[C@H]2[C@H]3[C@H](O)[C@H](O)CC(=NOC[C@@H](O)COCc4ccco4)[C@@H]3CC[C@H]2C(=O)N1C1CCCCC1` yielded a composite z-score of 1.58.
Work on `CC(CCC(=O)OC[C@H]1O[C@H](C#Cc2ccccc2)C=C[C@@H]1Oc1ccc(C)cc1)=NO[C@H](C)c1cn([C@@H]2COC[C@H]2O)nn1` yielded a composite z-score of 0.317.
Work on `C[C@H]1CC[C@H]2C(=O)N[C@H](Cc3ccccc3)C(=O)N2[C@@H]1c1ccccc1` yielded a composite z-score of 0.426.
Work on `CC(=O)OC[C@H]1O[C@H](CC=NO[C@H](C)c2cn([C@@H]3COC[C@H]3O)nn2)C=C[C@@H]1OC(C)=O` yielded a composite z-score of 0.42.
Compound `O=C1CCCC=C1C(O)COCc1ccccc1` (configuration not stated) has a composite z-score of 0.295.
`COc1ccc(COC(=O)NN=C2C[C@@H](O)[C@@H](O)[C@@H]3[C@@H]4C(=O)N(C5CCCCC5)C(=O)[C@@H]4CC[C@@H]23)cc1` gave a composite z-score of -0.371.
For `COC(=O)CC=C[C@@H](C)[C@@H](C=NOC[C@@H](O)COCc1ccco1)OC`, the composite z-score was 1.02.
For `O=C1[C@H]2[C@H]3[C@H](O)[C@H](O)CC(=NO[C@@H]4O[C@H](CO)[C@@H](O)[C@H](O)[C@H]4O)[C@@H]3CC[C@H]2C(=O)N1C[C@@H]1CCCO1`, the composite z-score was 0.649.
`O=C1[C@H]2[C@H]3[C@H](O)[C@H](O)CC(=NOC[C@@H](O)COCc4ccco4)[C@@H]3CC[C@H]2C(=O)N1Cc1ccccc1` gave a composite z-score of 0.941.
Work on `CCOC(=O)[C@H](Cc1ccccc1)NC(=O)CCC1CC(OC(=O)NCCc2ccc(F)cc2)CC2(CCCC(COC(=O)NCc3cccc(C(F)(F)F)c3)O2)O1` (some centres not stated) yielded a composite z-score of 1.64.
`O=C1C=C[C@@H](O)[C@@H]2[C@@H]3C(=O)N(C4CCCCC4)C(=O)[C@@H]3CC[C@@H]12` gave a composite z-score of 0.629.
For `CCN1C(=O)[C@H]2[C@@H]3C(=CC[C@H]2C1=O)C(=O)[C@H]1O[C@H]1[C@H]3O`, the composite z-score was 1.39.
In the case of `CCOC(=O)[C@H](Cc1ccccc1)NC(=O)CCC1CC(OC(=O)NCc2ccc3c(c2)OCO3)CC2(CCCC(COC(=O)NCCOc3ccccc3)O2)O1` (some centres not stated), the composite z-score is reported as 1.2.
Compound `CCN1C(=O)[C@H]2[C@H]3[C@H](O)[C@H](O)CC(=NO[C@H](C)c4cn([C@H](CO)Cc5ccccc5)nn4)[C@@H]3CC[C@H]2C1=O` has a composite z-score of 0.734.
For `COC(OC)[C@@H](C)[C@H](OC)[C@@H](C)[C@H](OC)c1ccccc1`, the composite z-score was 0.253.
`CO[C@@H]1COC(=O)[C@H](CCSC)NC(=O)CC=C[C@@H](C)COC(=O)[C@@H]2CCCN2C(=O)CC=C[C@H]1C` showed a composite z-score of 1.15.
For `CC(C)=NO[C@H](C)c1cn([C@@H]2COC[C@H]2O)nn1`, the composite z-score was 0.718.
With `CC(C)=NOC(C)CN1CCCc2nc(C)c(C)cc21` (configuration not stated) the composite z-score was 0.947.
For `CC#CCOCCC=C1c2ccccc2[C@@H](OC)[C@@H]1C`, the composite z-score was 1.24.
Compound `O=C1[C@H]2[C@H]3[C@H](O)[C@H](O)CC(=NO[C@@H]4O[C@H](CO)[C@@H](O)[C@H](O)[C@H]4O)[C@H]3CC[C@H]2C(=O)N1C[C@@H]1CCCO1` has a composite z-score of 0.0013.
Work on `O=C1C[C@H](c2ccccc2)[C@H](c2ccc(Br)cc2)O1` yielded a composite z-score of 0.0985.
With `CO[C@H]1COC(=O)CC=C[C@@H](C)COC(=O)[C@H]2CCCN2C(=O)CC=C[C@H]1C` the composite z-score was 1.68.
In the case of `O=C(NN=C1C[C@@H](O)[C@@H](O)[C@@H]2[C@@H]3C(=O)N(Cc4ccccc4)C(=O)[C@@H]3CC[C@H]12)OCc1ccccc1`, the composite z-score is reported as 0.617.
